# According to ChEMBL document CHEMBL4513216, “Probing the Open Global Health Chemical Diversity Library for Multistage-Active Starting Points for Next-Generation Antimalarials” (ACS Infect Dis, 2020):
# Among all 69,000 compounds or so, about 8,600 (12%) showed an effect of 50% or more. The sample as a whole holds a higher share of strong results than the screen did.
# Tested on: Plasmodium berghei
# Assay: Screen against P. berghei liver stage (PbLuc), transformed with Luciferase, at 10uM
# Assay type: functional, HepG2
# Settings: tested at 10 uM
row,SMILES,INHIBITION
1,CN(C1CCN(C(=O)NCCc2ccc(F)cc2F)CC1)S(C)(=O)=O,39.7%
2,Cc1cc(O)n(-c2ccc3nnc(C)n3n2)n1,6.83%
3,CNC(=O)c1c(C)cccc1NCc1nnc(C2CC2)o1,24.3%
4,O=C(CN1CCCC1Cn1cncn1)NCC1(c2ccccc2)CC1 (stereo not given),89.1%
5,CC(C)c1nc(C2CCCN2CCNS(C)(=O)=O)no1 (stereo not given),23.8%
6,COc1ccc(NC(=O)C2OC(c3cccs3)=NN2C(C)=O)cc1 (stereo not given),28.3%
7,CCOCC1CN(Cc2csc(C)n2)Cc2nccn2C1 (stereo not given),1.9%
8,CCN(C)c1ncnc2c1CCN(C(=O)c1ccsc1)CC2,14.9%
9,CCOC(=O)CCNC(=O)c1cc(Cl)cc2cccnc12,30.5%
10,CC(C)N(CCO)C(=O)C1CCC(=O)N(CCc2cccc(F)c2)C1 (stereo not given),56.6%
11,CC(C)c1nn(C)c(N(C)C)c1CNCCC(=O)NC1CCCC1,35.8%
12,COc1ccc([C@@H]2CN(Cc3ccncc3)C[C@H]2c2cc[nH]n2)cc1,39.3%
13,c1cnc(N2CCN(C3CCC[C@@H]4CN(CC5CC5)C[C@H]34)CC2)nc1 (stereo not given in full),-34.7%
14,Cn1cnc2c1CCN(CCS(=O)(=O)c1ccccc1)C2,24.4%
15,CCc1nn(C)c(Cl)c1CN1CCCC2(C1)CN(C)C(=O)O2 (stereo not given),14.9%
16,CN1C(=O)CCCC12CCCN(C(=O)c1ccc3c(c1)OCO3)C2 (stereo not given),-36.8%
17,COCC1CN(Cc2cc(C)on2)Cc2cnn(C)c21 (stereo not given),-13.7%
18,O=C(NCCn1nc(C2CCNC2)c2cccnc21)C1CC1 (stereo not given),13.5%
19,OCCN1CCN(Cc2cnc3c(-c4ccccc4)cnn3c2)CC1,44.8%
20,O=C1CCCN1Cc1ncn2c1CN(C(=O)NC1CCCCC1)CCC2,-19.5%
21,Cc1cc(N2CCN(C(=O)c3cc(Cl)c[nH]3)CC2)nc(N)n1,50.1%
22,CCCN1C(=O)CC(N2CCN(c3ccc(F)cc3)CC2)C1=O (stereo not given),-34.7%
23,Cc1cnn(C2CN(CCOc3ccc(C#N)cc3)C2)c1,-26.1%
24,CCN(CC(=O)Nc1cc(Cl)ccc1C)C(=O)c1cnccn1,-25.9%

row,SMILES,INHIBITION
1,O=C(NCCNC(=O)C1CCN(c2ncccn2)CC1)c1ccoc1,15.1%
2,CC(=O)Nc1nc(-c2ccc(C)c(C)c2)c[nH]1,7.22%
3,O=C(NCCCO)c1nnsc1-c1ccc(Cl)cc1,31.7%
4,CC(C)CCN1C[C@@H]2C[C@H](C(=O)Nc3ccccc3)[C@H](C1)O2,33%
5,Cc1csc(N2CCN(CC(=O)Nc3nncs3)CC2C)n1 (stereo not given),40.9%
6,CN(Cc1cnccn1)C(=O)[C@@]12CNC[C@@H]1CN(Cc1ccccc1)C2,-22.3%
7,O=C(NC1CC1)N1CC[C@H](OCC2CC2)[C@@H]1Cc1cccnc1,29%
8,O=C(NCCC1COc2ccccc2O1)c1ccc(N2CC(O)C2)nc1 (stereo not given),59.5%
9,CCOC(=O)CN1CCC2(CC1)CC(=O)c1ccc(OC)cc1O2,72.4%
10,Cc1ccc(C(=O)N2C[C@H]3CCC[C@@]3(COc3ccccn3)C2)nc1,-10.2%
11,Cc1cccc(OC2CCN(C(=O)NCCn3ccnc3)CC2)c1C,-4.13%
12,COc1ccc(-c2cc(C(=O)NCCn3ccnc3)n(C)n2)cc1,-5.8%
13,CN(C)c1cc(C2CCCN2Cc2ccccc2OCC(=O)O)ccn1 (stereo not given),24.4%
14,Cc1nc(O)cc([C@@H]2CN(C(=O)C3CC3)C[C@H]2c2ccccc2F)n1,60.55%
15,CCn1cc(-c2cncn2CCc2ccc3c(c2)OCCO3)cn1,16.5%
16,OC1(CNCCSc2ccccn2)CNCCOC1 (stereo not given),67.2%
17,CN1CC[C@H](N(Cc2ccccc2)Cc2ccccc2)C[C@H](O)C1,32.1%
18,Cc1nn(Cc2ccccc2)c(C)c1CNC1CCc2ncnn2C1 (stereo not given),-10.1%
19,CCN1C(=O)C[C@@H]2[C@@H]1CCN2S(=O)(=O)Cc1ccc(C)cc1,-17.1%
20,CC(C(=O)Nc1nccs1)N(C)Cc1cccc(C#N)c1 (stereo not given),22.6%
21,CN(C)[C@@H]1CCN(C(=O)Cc2cccs2)[C@H]1Cc1ccncc1,74.2%
22,CC(NC(=O)c1cc(=O)n(C)c(=O)n1C)c1ccccc1-n1cccn1 (stereo not given),0.426%
23,CCC1CN(C(=O)c2ccc(O)cn2)CCC(=O)N1Cc1ccccc1 (stereo not given),66.8%
24,COc1c(CNCc2ccc(C(=O)N(C)C)cc2)c(C)nn1C,56.3%

row,SMILES,INHIBITION
1,CC(NC(=O)N(C)C1CC1)c1ccc(Oc2cccnc2)c(F)c1 (stereo not given),37.4%
2,c1cc(-c2c[nH]nc2C2CCCCC2)nc(N2CCCCCC2)n1,90.1%
3,Cc1cc(CN(C)C(=O)NC2CCN(c3ncccn3)CC2)no1,27.1%
4,CCC(C(=O)NC1(COC)CCCC1)n1cccn1 (stereo not given),8.08%
5,Cc1noc(C)c1CN1CCO[C@H]2CN(C(=O)C3CCOCC3)C[C@H]21,29.4%
6,O=C1CC(c2ccc(C(F)(F)F)cc2)c2c(n3ccsc3nc2=O)N1 (stereo not given),17%
7,CC(NC(=O)NC1CCN(Cc2ccncc2)CC1)c1ccc(F)cc1 (stereo not given),75.7%
8,Cc1nc(N2CCCC2)ncc1-c1cc(O)nc(N2CCCCC2)n1,36.6%
9,CCC(CCO)NS(=O)(=O)c1ccc(Br)cn1 (stereo not given),65.4%
10,O=C(Cc1csc(Cc2ccccn2)n1)NCCCN1CCCC1=O,17.5%
11,CC(C)(C)n1ncc(NCc2ccccc2)c(Cl)c1=O,61.1%
12,c1cnc(N2CCCC(c3n[nH]c4ncccc34)C2)nc1 (stereo not given),-27.1%
13,CN(Cc1cccnc1)C1CC2(CCN(c3ccccn3)CC2)C1,47.8%
14,Fc1cnc(N2CCO[C@H]3CN(CC4CCCC4)C[C@H]32)nc1,-13.3%
15,CCc1nc(CSc2nnc(N)n2C2CC2)no1,42.1%
16,CC(=O)N(Cc1ncc(C(C)C)o1)C1CCN(Cc2cc(C)no2)C1 (stereo not given),13.95%
17,Cc1cc(=O)n(C)cc1NC(=O)Cc1cccc(F)c1,25.1%
18,CCn1ncc(NC(=O)CCn2ncc3c(Cl)cccc32)c1C,9.32%
19,Cc1cccc(CN2C[C@H]3CCC[C@@]3(COCc3csc(C)n3)C2)n1,-28.2%
20,O=C(c1cc[nH]n1)N(Cc1cccc(O)c1)CC1CC1,5.64%
21,COc1cccc(CNCC2CCN(CC(C)O)CC2)c1OC (stereo not given),7.85%
22,Cc1cc2ncc(CN(C)C)c(C3CCN(C)CC3)n2n1,16.771%
